Records with an inconclusive call do not appear. Active and inactive are the calls of the source. Rule for the calls, unless noted: active = hit-call score of the fitted dose curve at least 0.9, where 1 is the maximum; inactive = score below 0.9.
Experiments:
[1] = read-out: Transforming Growth Factor (TGFB1), TGFB1 (gene 7040); assay: LTEA_HepaRG_TGFB1: Life Technologies and Expression Analysis (LTEA) Assay for Transforming Growth Factor (TGFB1) Transporter using HepaRG (AID 2283533); conditions: mRNA level, 48 h; actives raise or lower the signal
Summary of the method: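 qRT-PCR readout of TGFB1 transcript in HepaRG lysates, normalized to three housekeeping genes; gain or loss of signal fitted relative to 0.5% DMSO vehicle. Exposure: 48 h, 8-point curve from 100 uM, duplicate wells.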

TIMP1, TIMP1 (gene 7076) = assay: LTEA_HepaRG_TIMP1: Life Technologies and Expression Analysis (LTEA) Assay for TIMP1 using HepaRG (AID 2283534); conditions: mRNA level, 48 h; actives raise or lower the signal
Summary of the method: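 HepaRG, 48 h exposure, 8-pt half-log series from 100 uM in 0.5% DMSO, duplicates; TIMP1 transcript by Fluidigm qRT-PCR, housekeeping-normalized; bidirectional curve fit vs DMSO baseline.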

[2] = read-out: Tumor necrosis factor receptor 1 (TNFRSF1A), TNFRSF1A (gene 7132); assay: LTEA_HepaRG_TNFRSF1A: Life Technologies and Expression Analysis (LTEA) Assay for Tumor necrosis factor receptor 1 (TNFRSF1A) using HepaRG (AID 2283535); conditions: mRNA level, 48 h; actives raise or lower the signal
Summary of the method: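 HepaRG, 48 h plating then 48 h chemical exposure, serum-free induction media; 8-pt CRC from 100 uM, half-log, 0.5% DMSO vehicle, duplicates. Readout: TaqMan qRT-PCR (Fluidigm), housekeeping-gene normalized; bidirectional fit vs DMSO.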

[3] = read-out: Thyroid Hormone Responsive (THRSP), THRSP (gene 7069); assay: LTEA_HepaRG_THRSP: Life Technologies and Expression Analysis (LTEA) Assay for Thyroid Hormone Responsive (THRSP) using HepaRG (AID 2283536); conditions: mRNA level, 48 h; actives raise or lower the signal
Summary of the method: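 qRT-PCR read-out (Fluidigm TaqMan), housekeeping-normalized (ACTB/GAPDH/POLR2A). HepaRG, 48 h chemical exposure, 8-pt half-log series from 100 uM in 0.5% DMSO, duplicates. Bidirectional curve fit vs 0.5% DMSO baseline.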

[4] = read-out: UDP glucuronosyltransferase (UGT1A1), UGT1A1 (gene 54658); assay: LTEA_HepaRG_UGT1A1: Life Technologies and Expression Analysis (LTEA) Assay for UDP glucuronosyltransferase (UGT1A1) using HepaRG (AID 2283538); conditions: mRNA level, 48 h; actives raise or lower the signal
Summary of the method: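 HepaRG, 48 h chemical exposure (top 100 uM, half-log 8-pt, 0.5% DMSO vehicle), duplicate wells; qRT-PCR (TaqMan, Fluidigm array) for UGT1A1 mRNA, housekeeping-normalized; bidirectional curve fit vs DMSO baseline.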

[5] = read-out: UDP glucuronosyltransferase (UGT1A6), UGT1A6 (gene 54578); assay: LTEA_HepaRG_UGT1A6: Life Technologies and Expression Analysis (LTEA) Assay for UDP glucuronosyltransferase (UGT1A6) using HepaRG (AID 2283539); conditions: mRNA level, 48 h; actives raise or lower the signal
Summary of the method: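 qRT-PCR readout of UGT1A6 mRNA (normalized to ACTB/GAPDH/POLR2A) in differentiated HepaRG cells after 48 h chemical exposure; 8 concentrations, top 100 uM, half-log steps, 0.5% DMSO. Bidirectional curve fit relative to DMSO baseline.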

[6] = read-out: X-box binding protein 1 (XBP1), XBP1 (gene 7494); assay: LTEA_HepaRG_XBP1: Life Technologies and Expression Analysis (LTEA) Assay for X-box binding protein 1 (XBP1) using HepaRG (AID 2283540); conditions: mRNA level, 48 h; actives raise or lower the signal
Summary of the method: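 HepaRG, 48 h exposure, 8-pt half-log CRC top 100 uM, 0.5% DMSO vehicle, duplicates. Readout: TaqMan qRT-PCR of XBP1 mRNA, housekeeping-normalised (ACTB/GAPDH/POLR2A); bidirectional fit vs DMSO baseline.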

[7] = LTEA_HepaRG_LDH_cytotoxicity: Cytotoxicity Assessment in the Life Technologies and Expression Analysis (LTEA) Assay (AID 2283563; active = hit-call score of the fitted dose curve at least 0.9, where 1 is the maximum)
Summary of the method: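 HepaRG (human liver line), 48 h exposure, 8-pt half-log series from 100 uM, 0.5% DMSO vehicle, duplicates. Read-out: LDH in spent medium. Positive-direction fit vs DMSO baseline.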

[8] = read-out: Cellular tumor antigen p53 (Homo sapiens) (UniProt P04637); assay: LTEA_HepaRG_TP53: Life Technologies and Expression Analysis (LTEA) Assay for Tumor Protein P53 (TP53) using HepaRG (AID 2283537); conditions: mRNA level, 48 h; actives raise or lower the signal
Summary of the method: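 TP53 transcript measured by qRT-PCR, normalized to three housekeeping genes, after 48 h treatment of human HepaRG cultures with chemicals from 100 uM downward in half-log steps (0.5% DMSO vehicle, serum-free induction medium). Up- or down-regulation fitted against DMSO.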

[9] = ATG_XTT_Cytotoxicity: Cytotoxicity Assessment in the Attagene TRANS-FACTORIAL HepG2 Assay (AID 2283584; active = hit-call score of the fitted dose curve at least 0.9, where 1 is the maximum)
Summary of the method: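 XTT readout of cell number in transfected HepG2 cells, 24 h post-dosing; DMSO serves as negative control and baseline, with activity taken as loss of viability signal.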

Chain of Cellular tumor antigen p53 (Homo sapiens) (P04637 whole entry, looked up): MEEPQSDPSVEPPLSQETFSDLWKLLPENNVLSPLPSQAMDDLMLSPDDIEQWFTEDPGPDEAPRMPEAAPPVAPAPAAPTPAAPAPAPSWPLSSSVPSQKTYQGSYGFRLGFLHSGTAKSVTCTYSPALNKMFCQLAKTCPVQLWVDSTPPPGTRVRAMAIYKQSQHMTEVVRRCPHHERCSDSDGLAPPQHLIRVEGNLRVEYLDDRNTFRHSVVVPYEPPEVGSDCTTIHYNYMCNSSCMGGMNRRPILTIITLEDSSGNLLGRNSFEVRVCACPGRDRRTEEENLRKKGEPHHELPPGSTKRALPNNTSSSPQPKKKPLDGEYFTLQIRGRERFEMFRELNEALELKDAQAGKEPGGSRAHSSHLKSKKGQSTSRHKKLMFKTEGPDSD

Compound	outcome [1]	outcome (TIMP1, TIMP1 (gene 7076))	outcome [2]	outcome [3]	outcome [4]	outcome [5]	outcome [6]	outcome [7]	outcome [8]	outcome [9]	AC50 [1]	AC50 [3]	AC50 [4]
CCCCCOC(=O)COc1cc(N2C(=O)C3=C(CCCC3)C2=O)c(F)cc1Cl	inactive	inactive	inactive	inactive	inactive	inactive	inactive	inactive					
COc1c(Cl)ccc(Cl)c1C(=O)O	inactive	inactive	inactive	inactive	inactive	inactive	inactive	inactive					
CC(C)(c1ccc(O)cc1)c1ccc(O)cc1	inactive	inactive	inactive	inactive	inactive	inactive	inactive	inactive	inactive	inactive			
O=C(c1ccccc1)C1CCCCC1	inactive	inactive	inactive	inactive	inactive	inactive	inactive	inactive	inactive	inactive			
CCOC(=O)c1ccc(O)cc1	inactive	inactive	inactive	inactive	inactive	inactive	inactive	inactive	inactive	inactive			
CSC(=O)c1cccc2nnsc12	inactive	inactive	inactive	inactive	inactive	inactive	inactive	inactive	inactive	inactive			
CCCCC(CC)CN1C(=O)C2C3C=CC(C3)C2C1=O (configuration not stated)		inactive	inactive			inactive	inactive	inactive	inactive	inactive	78.8 µM (active)	22.9 µM (active)	88.5 µM (active)
O=C(c1ccc(O)cc1O)c1ccc(O)cc1O	inactive	inactive	inactive	inactive	inactive	inactive	inactive	inactive	inactive	inactive			
C#C[C@]1(O)CC[C@H]2[C@@H]3CCC4=CC(=O)CC[C@@H]4[C@H]3CC[C@@]21CC	inactive		inactive			inactive	inactive	inactive	inactive	inactive		0.0275 µM (active)	0.291 µM (active)
C[C@]12C[C@H](O)[C@H]3[C@@H](CCC4=CC(=O)CC[C@@]43C)[C@@H]1CC[C@@H]2C(=O)CO	inactive	inactive	inactive			inactive	inactive	inactive	inactive	inactive		50 µM (active)	50 µM (active)
CC1(C)C(C=C(Cl)Cl)C1C(=O)OCc1cccc(Oc2ccccc2)c1 (configuration not stated)	inactive	inactive	inactive	inactive		inactive	inactive	inactive	inactive	inactive			14.6 µM (active)
CCOC(=O)C(C)Oc1ccc(Oc2cnc3cc(Cl)ccc3n2)cc1 (configuration not stated)	inactive	inactive	inactive	inactive	inactive	inactive	inactive	inactive					
COc1nc(C)nc(NC(=O)NS(=O)(=O)c2ccccc2OCCCl)n1										inactive			
CCCCOCCOCCOCc1cc2c(cc1CCC)OCO2	inactive	inactive	inactive			inactive	inactive	inactive				10.7 µM (active)	3.72 µM (active)

Reference: PubChem BioAssay (EPA / NIEHS)
